ERb SRC1 inh: inhibitors of ERβ-SRC1 coactivator interaction, primary screen, biochemical, TR-FRET, ERβ LBD, SRC-1 peptide; inhibition, % at 25.6 µM; 1.3% of 86,000 active; AID 633, 2007; TR-FRET ER-beta LBD / SRC1-Cy5 peptide binding; receptor agonist-loaded with 1 µM estradiol;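 active means compounds whose percent inhibition of the receptor-coactivator binding signal exceeds about 50% in the single-dose screen, limit read from the data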
MRP reversal: reversal of MRP1-mediated doxorubicin resistance, primary screen, H69AR cells, doxorubicin co-treatment; 0.04% of 85,000 active; differential viability (reversal), % at 10 µM; H69AR cells + 2 uM doxorubicin, CellTiter-Glo, 72 h;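 active means viability drop by adding the cancer drug above about 55%, with treated viability meeting a 40% cutoff, limit read from the data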;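 further: larger differential means the compound sensitizes cells more to doxorubicin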
Smad3 inh: Smad3/FoxH1 peptide binding inhibitors, primary screen, biochemical, TR-FRET. Mothers against decapentaplegic homolog 3 (Homo sapiens), P84022. TR-FRET Smad3/Dy647-FoxH1 peptide binding, europium anti-His. inhibition, % at 25 µM. 0.29% of 88,000 active. AID 630, 2007;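 active means compounds that reduce the energy-transfer binding signal between the protein and its labelled peptide by more than half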
ERa coact inh: ERα–SRC-1 coactivator interaction inhibitors, primary screen, biochemical, TR-FRET, ERα LBD, estradiol-bound; Estrogen receptor (Homo sapiens), P03372; TR-FRET ER-alpha LBD / SRC-1 peptide; inhibition, % at 25.6 µM; 1.7% of 86,000 active; AID 629, 2007; in the data active means inhibition above about 50%
Target sequence (P03372 whole entry, looked up, the tested form may be a part): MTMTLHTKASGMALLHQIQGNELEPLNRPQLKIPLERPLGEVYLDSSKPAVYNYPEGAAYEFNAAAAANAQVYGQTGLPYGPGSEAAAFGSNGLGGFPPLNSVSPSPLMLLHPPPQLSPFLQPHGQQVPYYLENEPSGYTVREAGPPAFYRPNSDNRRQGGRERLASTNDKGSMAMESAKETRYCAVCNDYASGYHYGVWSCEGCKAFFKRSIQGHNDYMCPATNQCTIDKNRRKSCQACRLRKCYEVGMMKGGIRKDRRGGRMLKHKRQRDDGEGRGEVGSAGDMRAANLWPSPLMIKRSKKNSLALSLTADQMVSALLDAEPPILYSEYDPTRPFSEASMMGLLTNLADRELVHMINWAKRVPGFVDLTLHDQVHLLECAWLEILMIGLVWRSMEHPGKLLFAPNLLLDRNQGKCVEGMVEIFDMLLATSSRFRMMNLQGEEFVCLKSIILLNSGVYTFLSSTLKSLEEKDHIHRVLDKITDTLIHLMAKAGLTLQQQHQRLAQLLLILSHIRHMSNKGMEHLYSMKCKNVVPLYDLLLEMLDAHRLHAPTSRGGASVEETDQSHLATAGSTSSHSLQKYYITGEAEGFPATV
ERa SRC1 pot: enhancers of ERα–SRC-1 coactivator binding, primary screen, biochemical, TR-FRET, ERα LBD, low estradiol; TR-FRET ERalpha-LBD/SRC-Cy5 coactivator binding, 2 h; 100 = basal binding, no effect; coactivator binding (% of control), % at 25.6 µM; 1.3% of 86,000 active; Estrogen receptor (Homo sapiens), P03372; in the data active means activity above about 200%;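 further: binding measured in presence of low estradiol as agonist stimulus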
MRP-1 activ: H69AR viability gain despite doxorubicin, primary screen, MRP-1 activator project, H69AR cells, CellTiter-Glo. viability rescue. viability increase, % at 10 µM. 0.61% of 140,000 active. AID 799, 2007;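 active means viability gain under doxorubicin at or above a set limit, the compound median plus 3 SD, cut at about 4.7% in these data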;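 further: MRP-1 overexpressing cells given doxorubicin 25 µM after compound pretreatment; 18-22 h compound pretreatment then 72 h with doxorubicin before readout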
Hits are given with their value; - = inactive; . = no result shown; [ ] = another dose, or the depositor's remark. Rows were chosen to be rich in hits. Some 2.8% of all compounds tested hit in one or more screens of this group.

SMILES | ERb SRC1 inh | MRP reversal | Smad3 inh | ERa coact inh | ERa SRC1 pot | MRP-1 activ
O=C(Nc1ccc(N2CCCCC2)cc1)c1ccccc1 | . | . | . | . | . | -
CN1CCN(CCN2CCn3c2nc2ccccc23)CC1 | - | - | - | - | - | -
O=C(C1CCN(c2nnc(-n3cccc3)s2)CC1)N1CCN(Cc2ccc3c(c2)OCO3)CC1 | - | - | - | - | - | -
Cn1c(=O)[nH]c(=O)c2c1nc(CN1CCN(c3ccc(F)cc3)CC1)n2CCc1ccccc1 | - | - | - | - | 399[fluorescence artefact?] | -
Cc1c(Cl)cccc1NC(=O)CCCN1C(=O)CCC1=O | - | - | - | - | - | -
O=C1CC(N2CCCN(C3CC(=O)N(c4ccc(F)cc4)C3=O)CC2)C(=O)N1c1ccc(F)cc1 (stereo not given) | - | - | - | - | - | 8.3
Cc1ccc(C(=O)Nc2nc3ccccc3c(=O)s2)cc1 | 60.3 | - | - | - | - | -
N#Cc1c(N)oc(-c2ccco2)c1-c1ccco1 | 54.8[fluorescence artefact?] | - | - | - | - | -
Cn1c(SCC(=O)N2CCN(c3ccccc3)CC2)nnc1-c1ccco1 | - | - | - | - | - | -
O=C(Nc1nnc(COc2ccc(Cl)cc2)s1)C1CCCO1 (stereo not given) | - | - | - | - | - | 8.9
CCCn1cc(SCC(=O)NCc2ccc3c(c2)OCO3)c2ccccc21 | - | - | - | - | - | -
Cc1nc2ccc3nc(NC(=O)C4COc5ccccc5O4)sc3c2s1 (stereo not given) | - | - | - | - | 279 | -
COc1ccc(NC(=O)c2cc(-c3ccc(C)o3)nc3ccccc23)cc1OC | 68[fluorescence artefact?] | - | - | 79[fluorescence artefact?] | - | -
CCC(=O)N1CCn2c1nc1ccccc12 | 55[fluorescence artefact?] | - | - | - | - | -
COc1ccccc1C(=O)NCC(=O)N/N=C/c1cc(Br)ccc1OCc1ccccc1 | . | . | . | . | . | -
CCOC(=O)c1c(C)oc2c1c(CN1CCN(C(=O)OCC)CC1)c(O)c1ccccc12 | . | . | . | . | . | -
O=C(Nc1ccc(N2CCOCC2)cc1)Nc1ccc2nc(-c3ccco3)c(-c3ccco3)nc2c1 | 59[fluorescence artefact?] | - | - | 53[fluorescence artefact?] | - | -
COc1ccc2c(OC)cc(-c3ccccc3)nc2c1 | - | - | - | - | - | -
CCc1nnc(NC(=O)CCC(=O)N2CCN(Cc3ccccc3)CC2)s1 | - | - | - | - | - | -
C[N+](C)(C)[C@@H](C1=CCCC1=O)c1ccccc1 | . | . | - | . | . | .
Cc1cc(=O)[nH]c(/N=C(\N)Nc2ccc(Cl)cc2)n1 | . | . | - | . | . | .
O=C(Nc1nc(-c2ccc(Oc3ccccc3)cc2)cs1)C1=COCCO1 | . | . | . | . | . | 7.1
Cc1ccc(C(=O)Oc2ccc(C(=O)COC(=O)C3CC(=O)N(Cc4ccco4)C3)cc2)cc1 (stereo not given) | - | - | - | - | 274[fluorescence artefact?] | -
COc1cc(OC)nc(NC(C)=O)n1 | - | - | - | - | - | -
CCC1(C)Cc2c(sc3c2c(=O)n(C)c2nnc(SCc4ccc5c(c4)OCO5)n32)CO1 (stereo not given) | 69[fluorescence artefact?] | - | - | 87[fluorescence artefact?] | - | -
SMILES | ERb SRC1 inh | MRP reversal | Smad3 inh | ERa coact inh | ERa SRC1 pot | MRP-1 activ
O=C1/C(=C\c2ccco2)SC(=S)N1c1ccc(O)cc1 | . | . | . | . | . | 5.2
CC(CCc1nc2ccccc2s1)(c1ccc(O)cc1)c1ccc(O)cc1 | . | . | - | . | . | .
CCOc1cccc2sc(NC(=O)c3ccc(Br)s3)nc12 | - | - | - | - | 433[fluorescence artefact?] | -
CN1CCN(c2ccc(NC(=O)c3cccc(OCc4ccccc4)c3)cc2)CC1 | 62[fluorescence artefact?] | - | - | - | - | -
O=c1oc2cc(N=Cc3ccc4c(c3)OCO4)ccc2c2ccccc12 | . | . | - | . | . | .
O=C(Nc1cccc(C(F)(F)F)c1)c1ccc2nc(N3C(=O)CCC3=O)sc2c1 | . | . | . | . | . | -
C=CCn1c(COc2ccc(F)cc2)nnc1SCC(=O)NC(=O)NCc1ccco1 | - | - | - | 71[fluorescence artefact?] | - | -
Cc1ccc(C2=CC(C)(c3ccc(C)cc3)Nc3nc(C(F)(F)F)nn32)cc1 (stereo not given) | . | . | . | . | . | 6.0
CC(O)(CS(=O)(=O)Cc1ccccc1)C(=O)Nc1ccc(C(F)(F)F)cc1 (stereo not given) | . | . | . | . | . | 7.9
CCn1c(=O)c2cc(C(=O)Nc3cc(C)on3)sc2c2ccccc21 | - | - | - | 54[fluorescence artefact?] | - | -
COC(=O)C1=C(C)NC(C)=C(C(=O)OC)C1c1ccccc1OCc1c(C)no[n+]1[O-] | - | - | - | - | - | 9.0
CCOC(=O)c1c(NC(=O)CSc2nc3ccccc3s2)sc(C)c1C | . | . | . | . | . | -
O=C(Nc1nnc(SCc2ccc(Cl)cc2)s1)C1CCCO1 (stereo not given) | - | - | - | - | - | -
COc1ccc(CNC(=O)c2nnn(Cc3ccc(OC)cc3)c2N)cc1 | - | - | - | - | 208 | -
O=C(Nc1ccccn1)c1cc2ccccc2o1 | - | - | - | - | - | -
CCn1cc(SCC(=O)NCc2ccc3c(c2)OCO3)c2ccccc21 | 53.1 | - | - | - | - | -
CC1(c2ccc3c(c2)OCO3)NC(=O)N(CC(=O)Nc2ccc(N3CCOCC3)cc2)C1=O (stereo not given) | - | - | - | - | - | -
O=C(NCCc1ccccc1)C(=O)Nc1nccs1 | . | . | . | . | . | -
O=c1cc(-c2ccccc2)c2c([nH]1)CCCC2 | - | - | - | - | - | -
Cc1nnc(SC(=O)N2c3ccccc3Sc3ccccc32)s1 | . | . | . | . | . | -
O=C(CC1SC(=O)N(Cc2ccccc2)C1=O)Nc1nccs1 (stereo not given) | . | . | . | . | . | 11.6
COc1ccc2cc3c(N)c(C(=O)NCc4ccco4)sc3nc2c1 | - | - | - | 56.0[fluorescence artefact?] | - | -
CC(C)/C(=N\[N+](C)(C)C)c1ccccc1 | . | . | - | . | . | .
CN1C(=S)N(c2ccccc2)C(=O)/C1=C/c1ccco1 | . | . | . | . | . | -
COc1ccc(CCNC(=O)COC(=O)c2ccco2)cc1OC | 78.5[fluorescence artefact?] | - | - | - | - | -
SMILES | ERb SRC1 inh | MRP reversal | Smad3 inh | ERa coact inh | ERa SRC1 pot | MRP-1 activ
CCn1c2ccccc2c2nnc(SCC(=O)Nc3ccc4c(c3)OCO4)nc21 | - | - | - | 50.1 | - | -
Cc1cc(C)n(CCC(=O)N/N=C/c2ccccc2O)n1 | . | . | . | . | . | 5.6
CC(C)Oc1ccc(CSc2nnc3n(C)c(=O)c4c5c(sc4n23)CCCC5)cc1 | - | - | - | - | - | .
Cc1nn(C)cc1CN(C)C(=O)c1nn2c(c1Cl)NC(c1cccs1)CC2C(F)(F)F (stereo not given) | - | - | - | - | - | -
CC(=O)c1cc(C#N)c(SCc2ccc(F)cc2)nc1C | - | - | - | - | - | -
N=C1CCC[C@H]1C(=S)SCCC(N)=O | . | . | - | . | . | .
CC1CCC(NC(=O)Cn2c3c(c(-c4ccccc4Cl)cc2=O)CCC3)CC1 (stereo not given) | - | - | - | - | - | 8.2
CC1(C)Cc2c(C#N)c(SCC(=O)c3ccccc3)nc(N3CCOCC3)c2CO1 | - | - | - | - | 246[fluorescence artefact?] | -
O=C(Nc1ccc(N2CCCC2)cc1)c1cccc(F)c1 | 55[fluorescence artefact?] | - | - | - | - | -
N[C@@H](CSc1nc2ccccn2c1[N+](=O)[O-])C(=O)O | . | . | - | . | . | .

Bioassay records from PubChem BioAssay.
